# In the supplement of paper PMC6992640:
# Key:
# Assay in all cases: cell viability of combination (% of vehicle); higher = less cytotoxic
# Conditions in all cases: 1 µM; 72 h; partner dose: 10 nM
# HCI01 [1] = system: HCI01 (cells of a triple-negative basal-like breast cancer xenograft)
# Method: (§1)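 PDX cells were treated for 72 h with each drug at 1 µM plus carfilzomib (10 nM; 100 nM for WHIM2). Luciferase viability is expressed as percent of vehicle.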
# UCD52 [2] = system: UCD52 (cells of a triple-negative basal-like breast cancer xenograft)
# Method: as §1
# WHIM30 = system: WHIM30 (cells of a triple-negative basal-like breast cancer xenograft)
# Method: as §1
# HCI01 [3] = system: HCI01; remark: listed apart in the source
# Method: (§2)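 PDX cells were treated for 72 h with each drug at 1 µM plus afatinib (10 nM; 1 µM for WHIM30). Luciferase viability is expressed as percent of vehicle.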
# UCD52 [4] = system: UCD52; remark: listed apart in the source
# Method: as §2
# WHIM2 = system: WHIM2 (cells of a triple-negative basal-like breast cancer xenograft)
# Method: as §2
smiles,measurement,setting,value
CC(C)(C)NC(=O)C1CC2CCCCC2CN1CC(O)C(Cc1ccccc1)NC(=O)C(CC(N)=O)NC(=O)c1ccc2ccccc2n1.CS(=O)(=O)O (stereo not given) [Saquinavir mesylate] + CC(C)C[C@H](NC(=O)[C@H](CCc1ccccc1)NC(=O)CN1CCOCC1)C(=O)N[C@@H](Cc1ccccc1)C(=O)N[C@@H](CC(C)C)C(=O)[C@@]1(C)CO1 [Carfilzomib],cell viability of combination,HCI01 [1],79.5
same,cell viability of combination,UCD52 [2],60.2
same,cell viability of combination,WHIM30,22.9
CCCCc1oc2ccccc2c1C(=O)c1cc(I)c(OCCN(CC)CC)c(I)c1.Cl [Amiodarone HCl] + CC(C)C[C@H](NC(=O)[C@H](CCc1ccccc1)NC(=O)CN1CCOCC1)C(=O)N[C@@H](Cc1ccccc1)C(=O)N[C@@H](CC(C)C)C(=O)[C@@]1(C)CO1 [Carfilzomib],cell viability of combination,HCI01 [1],90.8
same,cell viability of combination,UCD52 [2],63.7
same,cell viability of combination,WHIM30,20.3
CC[C@@]1(O)C(=O)OCc2c1cc1n(c2=O)Cc2cc3c(CN(C)C)c(O)ccc3nc2-1 [Topotecan] + CC(C)C[C@H](NC(=O)[C@H](CCc1ccccc1)NC(=O)CN1CCOCC1)C(=O)N[C@@H](Cc1ccccc1)C(=O)N[C@@H](CC(C)C)C(=O)[C@@]1(C)CO1 [Carfilzomib],cell viability of combination,HCI01 [1],56.9
same,cell viability of combination,UCD52 [2],57.9
CN1CCN(CCCN2c3ccccc3Sc3ccc(C(F)(F)F)cc32)CC1.Cl.Cl [Trifluoperazine 2HCl] + CN(C)C/C=C/C(=O)Nc1cc2c(Nc3ccc(F)c(Cl)c3)ncnc2cc1O[C@H]1CCOC1 [Afatinib],cell viability of combination,HCI01 [3],56.1
same,cell viability of combination,UCD52 [4],73.1
same,cell viability of combination,WHIM2,44
Cc1cc(Nc2ncc(Cl)c(Nc3ccccc3S(=O)(=O)C(C)C)n2)c(OC(C)C)cc1C1CCNCC1 + CC(C)C[C@H](NC(=O)[C@H](CCc1ccccc1)NC(=O)CN1CCOCC1)C(=O)N[C@@H](Cc1ccccc1)C(=O)N[C@@H](CC(C)C)C(=O)[C@@]1(C)CO1 [Carfilzomib],cell viability of combination,HCI01 [1],81.5
same,cell viability of combination,UCD52 [2],31.4
same,cell viability of combination,WHIM30,7.66
N.N.O=C([O-])C1(C(=O)[O-])CCC1.[Pt+2] [Carboplatin] + CC(C)C[C@H](NC(=O)[C@H](CCc1ccccc1)NC(=O)CN1CCOCC1)C(=O)N[C@@H](Cc1ccccc1)C(=O)N[C@@H](CC(C)C)C(=O)[C@@]1(C)CO1 [Carfilzomib],cell viability of combination,HCI01 [1],81.2
same,cell viability of combination,UCD52 [2],70.6
same,cell viability of combination,WHIM30,22.9
COc1cc2c(Nc3ccc(Br)cc3F)ncnc2cc1OCC1CCN(C)CC1 [Vandetanib (ZD6474)] + CC(C)C[C@H](NC(=O)[C@H](CCc1ccccc1)NC(=O)CN1CCOCC1)C(=O)N[C@@H](Cc1ccccc1)C(=O)N[C@@H](CC(C)C)C(=O)[C@@]1(C)CO1 [Carfilzomib],cell viability of combination,HCI01 [1],64.1
same,cell viability of combination,UCD52 [2],39.4
same,cell viability of combination,WHIM30,15.1
CC(C)COc1ccc(CNC(=O)N(Cc2ccc(F)cc2)C2CCN(C)CC2)cc1 [Pimavanserin] + CC(C)C[C@H](NC(=O)[C@H](CCc1ccccc1)NC(=O)CN1CCOCC1)C(=O)N[C@@H](Cc1ccccc1)C(=O)N[C@@H](CC(C)C)C(=O)[C@@]1(C)CO1 [Carfilzomib],cell viability of combination,HCI01 [1],76.1
same,cell viability of combination,UCD52 [2],62.4
same,cell viability of combination,WHIM30,15.8
Clc1ccc(CSC(Cn2ccnc2)c2ccc(Cl)cc2Cl)cc1.O=[N+]([O-])O (stereo not given) [Sulconazole Nitrate] + CC(C)C[C@H](NC(=O)[C@H](CCc1ccccc1)NC(=O)CN1CCOCC1)C(=O)N[C@@H](Cc1ccccc1)C(=O)N[C@@H](CC(C)C)C(=O)[C@@]1(C)CO1 [Carfilzomib],cell viability of combination,HCI01 [1],93.5
same,cell viability of combination,UCD52 [2],62.1
same,cell viability of combination,WHIM30,14.2
CC(Oc1cc(-c2cnn(C3CCNCC3)c2)cnc1N)c1c(Cl)ccc(F)c1Cl [(R)-Crizotinib] + CN(C)C/C=C/C(=O)Nc1cc2c(Nc3ccc(F)c(Cl)c3)ncnc2cc1O[C@H]1CCOC1 [Afatinib],cell viability of combination,HCI01 [3],66
same,cell viability of combination,UCD52 [4],48.3
same,cell viability of combination,WHIM2,44.4
CC(Oc1cc(-c2cnn(C3CCNCC3)c2)cnc1N)c1c(Cl)ccc(F)c1Cl [(R)-Crizotinib] + CC(C)C[C@H](NC(=O)[C@H](CCc1ccccc1)NC(=O)CN1CCOCC1)C(=O)N[C@@H](Cc1ccccc1)C(=O)N[C@@H](CC(C)C)C(=O)[C@@]1(C)CO1 [Carfilzomib],cell viability of combination,HCI01 [1],146
same,cell viability of combination,UCD52 [2],49.1
same,cell viability of combination,WHIM30,27.4
CC1CC(=O)NN=C1c1ccc(NN=C(C#N)C#N)cc1 (stereo not given) [Levosimendan] + CC(C)C[C@H](NC(=O)[C@H](CCc1ccccc1)NC(=O)CN1CCOCC1)C(=O)N[C@@H](Cc1ccccc1)C(=O)N[C@@H](CC(C)C)C(=O)[C@@]1(C)CO1 [Carfilzomib],cell viability of combination,HCI01 [1],74.1
same,cell viability of combination,UCD52 [2],61.5
same,cell viability of combination,WHIM30,21.5
COc1cccc2c1C(=O)c1c(O)c3c(c(O)c1C2=O)CC(O)(C(=O)CO)CC3OC1CC(N)C(O)C(C)O1 (stereo not given) [Doxorubicin] + CN(C)C/C=C/C(=O)Nc1cc2c(Nc3ccc(F)c(Cl)c3)ncnc2cc1O[C@H]1CCOC1 [Afatinib],cell viability of combination,HCI01 [3],43.8
same,cell viability of combination,UCD52 [4],28.5
same,cell viability of combination,WHIM2,15.6
Cc1c(C(=O)NN2CCCCC2)nn(-c2ccc(Cl)cc2Cl)c1-c1ccc(Cl)cc1 [Rimonabant] + CC(C)C[C@H](NC(=O)[C@H](CCc1ccccc1)NC(=O)CN1CCOCC1)C(=O)N[C@@H](Cc1ccccc1)C(=O)N[C@@H](CC(C)C)C(=O)[C@@]1(C)CO1 [Carfilzomib],cell viability of combination,HCI01 [1],78.4
same,cell viability of combination,UCD52 [2],63
same,cell viability of combination,WHIM30,16.3
COc1cc(Nc2ncc(F)c(Nc3ccc4c(n3)N(COP(=O)(O)O)C(=O)C(C)(C)O4)n2)cc(OC)c1OC [Fostamatinib (R788)] + CC(C)C[C@H](NC(=O)[C@H](CCc1ccccc1)NC(=O)CN1CCOCC1)C(=O)N[C@@H](Cc1ccccc1)C(=O)N[C@@H](CC(C)C)C(=O)[C@@]1(C)CO1 [Carfilzomib],cell viability of combination,HCI01 [1],119
same,cell viability of combination,UCD52 [2],64.9
same,cell viability of combination,WHIM30,16.9
CC1(COc2ccc3c(c2)ncn3-c2ccc3cccc(N4CCC(N)CC4)c3n2)COC1 + CN(C)C/C=C/C(=O)Nc1cc2c(Nc3ccc(F)c(Cl)c3)ncnc2cc1O[C@H]1CCOC1 [Afatinib],cell viability of combination,HCI01 [3],56.3
same,cell viability of combination,UCD52 [4],108
CN(C)CC=CC(=O)Nc1cc2c(Nc3ccc(F)c(Cl)c3)ncnc2cc1OC1CCOC1.O=C(O)C=CC(=O)O.O=C(O)C=CC(=O)O (stereo not given) [Afatinib dimaleate] + CN(C)C/C=C/C(=O)Nc1cc2c(Nc3ccc(F)c(Cl)c3)ncnc2cc1O[C@H]1CCOC1 [Afatinib],cell viability of combination,HCI01 [3],50.8
same,cell viability of combination,UCD52 [4],24.5
same,cell viability of combination,WHIM2,35.4
CC1(C)CCC(c2ccc(Cl)cc2)=C(CN2CCN(c3ccc(C(=O)NS(=O)(=O)c4ccc(NC(CCN5CCOCC5)CSc5ccccc5)c(S(=O)(=O)C(F)(F)F)c4)cc3)CC2)C1 (stereo not given) [ABT-263 (Navitoclax)] + CC(C)C[C@H](NC(=O)[C@H](CCc1ccccc1)NC(=O)CN1CCOCC1)C(=O)N[C@@H](Cc1ccccc1)C(=O)N[C@@H](CC(C)C)C(=O)[C@@]1(C)CO1 [Carfilzomib],cell viability of combination,HCI01 [1],47
same,cell viability of combination,UCD52 [2],31.8
same,cell viability of combination,WHIM30,13.3
CC1(C)Cc2c(-c3ccccc3)c(-c3ccc(Cl)cc3)c(CC(=O)O)n2C1 [Licofelone] + CC(C)C[C@H](NC(=O)[C@H](CCc1ccccc1)NC(=O)CN1CCOCC1)C(=O)N[C@@H](Cc1ccccc1)C(=O)N[C@@H](CC(C)C)C(=O)[C@@]1(C)CO1 [Carfilzomib],cell viability of combination,HCI01 [1],83.7
same,cell viability of combination,UCD52 [2],64.7
same,cell viability of combination,WHIM30,18.6
Cc1ccc(-n2[nH]c(C)c(NN=C3C=CC=C(c4cccc(C(=O)O)c4)C3=O)c2=O)cc1C [Eltrombopag] + CN(C)C/C=C/C(=O)Nc1cc2c(Nc3ccc(F)c(Cl)c3)ncnc2cc1O[C@H]1CCOC1 [Afatinib],cell viability of combination,HCI01 [3],52.9
same,cell viability of combination,UCD52 [4],77.1
same,cell viability of combination,WHIM2,48.5
COc1cc(C(=O)NS(=O)(=O)c2ccccc2C)ccc1Cc1cn(C)c2ccc(NC(=O)OC3CCCC3)cc12 [Zafirlukast] + CC(C)C[C@H](NC(=O)[C@H](CCc1ccccc1)NC(=O)CN1CCOCC1)C(=O)N[C@@H](Cc1ccccc1)C(=O)N[C@@H](CC(C)C)C(=O)[C@@]1(C)CO1 [Carfilzomib],cell viability of combination,HCI01 [1],83.2
same,cell viability of combination,UCD52 [2],65
same,cell viability of combination,WHIM30,17.9
CN1CCC(COc2cnc(-c3cccc(Cn4nc(-c5cccc(C#N)c5)ccc4=O)c3)nc2)CC1 + CC(C)C[C@H](NC(=O)[C@H](CCc1ccccc1)NC(=O)CN1CCOCC1)C(=O)N[C@@H](Cc1ccccc1)C(=O)N[C@@H](CC(C)C)C(=O)[C@@]1(C)CO1 [Carfilzomib],cell viability of combination,HCI01 [1],80.4
same,cell viability of combination,UCD52 [2],57
same,cell viability of combination,WHIM30,26.9
COc1cccc2c1C(=O)c1c(O)c3c(c(O)c1C2=O)CC(O)(C(=O)CO)CC3OC1CC(N)C(O)C(C)O1 (stereo not given) [Doxorubicin] + CC(C)C[C@H](NC(=O)[C@H](CCc1ccccc1)NC(=O)CN1CCOCC1)C(=O)N[C@@H](Cc1ccccc1)C(=O)N[C@@H](CC(C)C)C(=O)[C@@]1(C)CO1 [Carfilzomib],cell viability of combination,HCI01 [1],55.4
same,cell viability of combination,UCD52 [2],28.3
same,cell viability of combination,WHIM30,8.32
Cc1c(-c2ccc(O)cc2)n(Cc2ccc(OCCN3CCCCCC3)cc2)c2ccc(O)cc12.Cl [Bazedoxifene HCl] + CC(C)C[C@H](NC(=O)[C@H](CCc1ccccc1)NC(=O)CN1CCOCC1)C(=O)N[C@@H](Cc1ccccc1)C(=O)N[C@@H](CC(C)C)C(=O)[C@@]1(C)CO1 [Carfilzomib],cell viability of combination,HCI01 [1],107
same,cell viability of combination,UCD52 [2],64.4
same,cell viability of combination,WHIM30,11.3
